# High-throughput results (PubChem BioAssay)
# S1P3 antagonist – S1P3 receptor antagonists, primary screen, cell-based | Sphingosine 1-phosphate receptor 3 (Homo sapiens), Q99500 | CHO S1P3 NFAT-BLA reporter, FRET fluorescence, antagonist mode | inhibition, % at 4.98 µM | actives 0.27% (n = 170,000);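 active = inhibition above the plate cutoff, the mean inhibition of test wells on that plate plus 3 SD, cut at about 28% in these data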;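 also: cells challenged with S1P at its EC80 of 0.8 µM; blue over green emission ratio from cleaved BLA substrate after 4 h stimulation; 0% = S1P-stimulated wells and 100% = unstimulated DMSO-only wells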
# Target sequence (Q99500 whole entry, looked up): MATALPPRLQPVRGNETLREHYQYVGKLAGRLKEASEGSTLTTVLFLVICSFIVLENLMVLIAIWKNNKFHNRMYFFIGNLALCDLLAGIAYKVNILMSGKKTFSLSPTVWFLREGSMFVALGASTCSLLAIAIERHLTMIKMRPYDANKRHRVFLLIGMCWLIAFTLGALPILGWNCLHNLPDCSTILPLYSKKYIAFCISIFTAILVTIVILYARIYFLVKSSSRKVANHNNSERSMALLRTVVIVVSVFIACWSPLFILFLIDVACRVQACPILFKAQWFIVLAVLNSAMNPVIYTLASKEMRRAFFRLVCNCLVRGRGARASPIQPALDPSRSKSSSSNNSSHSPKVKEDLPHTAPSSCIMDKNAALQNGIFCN
# KCC2 mod – KCC2 cotransporter modulators, thallium flux, primary screen, cell-based, HEK293 KCC2, FluoZin-2 fluorescence, MLSMR | KCC2 cells, thallium flux FluoZin-2 fluorescence | AID 1456, 2008 | actives 2.2% (n = 190,000) | B-score of Tl+ flux slope (higher = more flux/activation; lower = inhibition) at 10 µM;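 active = thallium flux slope and its plate-corrected score both differing from the plate sample mean at a set confidence after two filtering rounds, in either direction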;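 also: slope of fluorescence scaled to starting intensity during 10 to 20 s after thallium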
# EP2 mod – EP2 receptor modulators, cAMP readout, primary screen, cell-based, HTRF cAMP, PGE2 stimulation; Prostaglandin E2 receptor EP2 subtype (Homo sapiens), P43116; EP2-expressing cells, cAMP HTRF FRET, PGE2 co-stimulation; induction, % at 25 µM; actives 0.83% (n = 260,000);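 active = compounds whose cAMP rise, as percent of the full-agonist control response, exceeds 60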;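 also: rat C6 glioma line stably carrying human EP2 under a CMV promoter; the protocol text gives 20 µM as final concentration; 100% = response of wells given 1 µM PGE2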
# EP2 antag – human EP2 receptor antagonists, primary screen, TR-FRET cAMP, C6 glioma cells | Prostaglandin E2 receptor EP2 subtype (Homo sapiens), P43116 | C6 glioma cells expressing human EP2; cells stimulated with saturating PGE2 | inhibition, % at 25 µM | actives 0.52% (n = 260,000) | AID 1422, 2008;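 active = percent inhibition above 40 after rounding to a whole number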;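 also: rat C6 glioma host cells with rolipram phosphodiesterase inhibitor present; the protocol text gives 20 µM as final concentration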
# EP2 cAMP induct – cAMP induction in EP2, EP4, beta2-AR and parental cells, confirmation, counter-screen for EP2 modulator project, cell-based, five parallel assays, C6 glioma, HEK293; shares compounds with EP2 mod; cAMP HTRF induction; plus low (about EC15) PGE2 agonist; calls only at 20 µM (by protocol); AID 1080, 2008; actives 47% (n = 1,300);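 active = cAMP induction above 50% in the main assay while under 30% in all four parallel counter assays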;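 also: rat C6 glioma cells stably expressing human EP2 receptor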
# The depositor's hits bear a star; i = inactive; . = no result given; + = active, no number; ! = not active in a repeat. In the library only some 3.1% were active in any assay of this set; here they are far more common.
SMILES,S1P3 antagonist,KCC2 mod,EP2 mod,EP2 antag,EP2 cAMP induct
Cc1ccc(OCc2n[nH]c(=S)n2Cc2ccccc2)cc1,-5,.,62*,14,i
CCn1c2ccccc2c2cc(/C=N/n3c(C)nnc3C)ccc21,.,.,94*,8,+
Cc1cc(C)n(-c2nc(C)nc3c2cnn3-c2ccccc2)n1,-6,.,67*,.,+
COc1ccc(N2CC(C(=O)N/N=C/c3c[nH]c4ccccc34)CC2=O)cc1 (configuration not stated),2,-0.42,-65,7,.
COc1cc2cc(CN(CCCN(C)C)C(=O)Nc3ccccc3)c(=O)[nH]c2cc1OC,.,.,19,5,.
CCCCOc1cc(C)nc(NCc2ccccc2)n1,-36,-0.072,78*,11,+
CC1=CC(C)(C)N(S(=O)(=O)c2ccc(F)cc2)c2ccc(C)cc21,.,-1.3,72*,16,+
FC(F)(F)c1nc(=S)c2ccccc2[nH]1,-16,32*,71*,17,i
Cc1nc(N(C)C)c2sc(=S)n(Cc3ccccc3)c2n1,-3,-0.91,76*,3,+
COc1ccc(-c2noc(-c3ccccc3-c3ccccc3)n2)cc1OC,-18,0.39,77*,.,+
COc1ccc(Oc2nc3c(c(=O)n(C)c(=O)n3C)n2Cc2ccccc2)cc1,.,-1.3,16,14,.
Cc1ccc(C(Sc2ccccc2)C(Cn2cncn2)C(=O)c2ccccc2)cc1 (configuration not stated),.,-0.091,73*,8,+
C=CCn1c(NS(=O)(=O)c2ccccc2)c(S(=O)(=O)c2ccc(C)cc2)c2nc3ccccc3nc21,4,-3.3,45,12,.
Cc1ccc(C(C)C)c(OCc2ccc(-c3nnco3)cc2)c1,6,.,66*,16,i
COC(=O)c1cc2c(cc1Cl)N1CCCCCC1=NS2(=O)=O,-5,-0.16,7,7,.
Cc1ccnc(SCC(=O)n2c3c(c4ccccc42)CC(C)CC3)n1 (configuration not stated),.,.,74*,-7,+
Cc1ccsc1/C=C/c1ccc2cccc(O)c2n1,.,1.4,-29,4,.
CN(Cc1c(C(=O)N2CCc3ccccc3C2)nc2ccc(Cl)cn12)C(C1CC1)C1CC1,-9,-0.12,76*,18,i
COc1ccc2ccc(=O)oc2c1CC=C(C)C,-1,-1.9,67*!,9,+
COc1cc(C=O)ccc1OC(=O)c1ccc(C(C)C)cc1,-11,0.084,74*,6,i
CCOC(=O)c1c(NC(=O)CSc2nnnn2CC)sc(C)c1C,6,.,60,18,i
C=CCn1c(SCC(=O)N2CCc3ccccc32)nc2sc(C)c(C)c2c1=O,.,.,-70,12,.
C=CCSc1nc2ccccc2n1S(=O)(=O)c1ccc(Cl)cc1,.,-0.04,75*,11,i
O=C(O)c1cc2cc(F)ccc2[nH]1,-17,0.12,113*!,12,i
CC(C)n1c2ccccc2c2nnc(SCC(=O)Nc3ccccc3C(=O)O)nc21,-23,-0.46,73*,12,i
SMILES,S1P3 antagonist,KCC2 mod,EP2 mod,EP2 antag,EP2 cAMP induct
COc1ccc(Cn2nnnc2C(c2cc3c(C)cc(C)cc3[nH]c2=O)N2CCCC(C)C2)cc1 (configuration not stated),.,.,25,4,.
CCn1c2ccc(Cl)cc2c2nc3ccccc3nc21,.,0.33,55,7,+
CC(C)(C)c1ccc(C(=O)N(CCN2CCOCC2)c2nc3ccccc3s2)cc1,.,.,51,10,.
CCOc1ccccc1NC(=O)COC(=O)c1ccccn1,.,.,-27,9,.
COc1ccc(-c2cc(C(F)(F)F)n3nc(C(=O)N(C)Cc4ccccc4)cc3n2)cc1OC,1,-0.76,58,5,i
CCCn1c(-c2ccccc2N)n[nH]c1=S,.,.,-1,12,.
O=C1CC(c2cccs2)c2cc3c(cc2N1)OCO3 (configuration not stated),7,-0.11,9,5,.
Cc1ccc(-c2nc(NCc3ccco3)c3ccccc3n2)cc1,-10,-0.19,36,7,.
CC(C)C(=O)c1cn(CC(=O)Nc2ccccc2Cl)c2ccccc12,.,.,-29,8,.
Brc1ccc(Cn2c(-c3ccc(Br)o3)nc3ccccc32)o1,3,i,68*,13,+
CCc1cccc(C)c1NC(=O)CN1C(=O)C(C)(C)Oc2ccc(C(=O)NC(C)C)cc21,.,.,5,8,.
Cc1nc2ccccn2c1C(=O)CSc1ccc(Cl)cc1Cl,.,.,70*,10,i
O=C(Nc1ccccc1N1CCCCC1)c1ccc(Cl)c([N+](=O)[O-])c1,-11,0.096,59,8,+
Cc1sc2ncnc(SCC(=O)N3CCCC3=O)c2c1C,10,.,5,12,.
Cn1c(=O)c2c(SC3CCCC3)nc(C3CC3)nc2n(C)c1=O,1,.,79*,11,+
COc1ccc(CN2CCc3c(nc(N4CCC(C)CC4)[nH]c3=O)C2)cc1CO,.,.,-29,7,.
C=C(C)Cn1c(SCC)nc2ccccc2c1=O,2,0.63,57,15,.
CCN(CC)CCCn1c(=S)[nH]c2ccccc2c1=O,10,0.062,24,11,.
CCOC(=O)CNC(=O)c1ccc2c(c1)OCCO2,5,0.069,69*,14,i
Nc1ccn([C@@H]2O[C@H](CO)[C@@H](O)C2O)c(=O)n1 (some centres not stated),-1,-0.085,.,14,.
CCC(=O)N(Cc1cc2cccc(C)c2n2nnnc12)C1CCCCC1,.,.,-3,6,.
CCn1c(COc2ccc(Br)cc2)nnc1SCC(=O)Nc1c(C)cc(C)cc1C,.,.,45,25,.
COc1cnc(N(C)C)nc1Sc1cccc(Cl)c1,.,-0.39,76*,11,+
CCOc1cc(S(=O)(=O)NCCc2cccc(C)c2)c(OCC)cc1-n1cnnn1,-4,.,68*,5,i
CC(C)c1nc(SCc2c(F)cccc2Cl)c2c(=O)n(C)c(=O)n(C)c2n1,-17,0.4,80*,11,+
